Reference: PubChem BioAssay (EPA / NIEHS)
“And” between values parts separate entries of the source, which are not always exact repeats. Identical values can stand only once. Some structures have more than one record in an assay (separate samples or runs), and their calls can disagree. The source made the active and inactive calls. How the source made its calls: active means hit-call score of the fitted dose curve at least 0.9, where 1 is the maximum; inactive means score below 0.9.

Tests used:
[1] = read-out: Macrophage colony-stimulating factor (MCSF), CSF1 (gene 1435); assay: BSK_hDFCGF_MCSF: BioMAP Diversity Plus: hDFCGF Assay for Macrophage colony-stimulating factor (MCSF) Biomarker Activity (AID 2283060); settings: primary human foreskin fibroblasts; actives raise or lower the signal
In short: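 M-CSF levels, determined by ELISA, are taken at 24 h after dosing human skin fibroblasts. Responses in either direction are fitted with DMSO serving as the baseline.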

[2] = BSK_hDFCGF_SRB: Viability Assessment in the BioMAP Diversity Plus: hDFCGF Assay (AID 2283061); settings: primary human foreskin fibroblasts;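 further: cells exposed to compound for 24 h before the read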
In short: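 Cells were dosed with test chemical, cultured 24 h, fixed with 10% TCA, then stained with 0.1% SRB and read at 560 nm. The fibroblasts were human foreskin primary cells, and DMSO served as baseline.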

[3] = read-out: TIMP metallopeptidase inhibitor 1 (TIMP1), TIMP1 (gene 7076); assay: BSK_hDFCGF_TIMP1: BioMAP Diversity Plus: hDFCGF Assay for TIMP metallopeptidase inhibitor 1 (TIMP1) Biomarker Activity (AID 2283062); settings: primary human foreskin fibroblasts; actives raise or lower the signal
In short: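 Fibroblasts from human foreskin are treated with test chemical and harvested at 24 h. TIMP-1 is quantified by ELISA, and gain or loss of signal is scored against DMSO.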

[4] = read-out: Monokine induced gamma interferon (MIG), CXCL9 (gene 4283); assay: BSK_hDFCGF_MIG: BioMAP Diversity Plus: hDFCGF Assay for Monokine induced gamma interferon (MIG) Biomarker Activity (AID 2283063); settings: primary human foreskin fibroblasts; actives raise or lower the signal
In short: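 MIG signal, determined by ELISA, reflects 24 h chemical exposure of human skin primary fibroblasts. DMSO serves as negative control and baseline.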

[5] = read-out: Matrix Metallopeptidase 1 (MMP1), MMP1 (gene 4312); assay: BSK_hDFCGF_MMP1: BioMAP Diversity Plus: hDFCGF Assay for Matrix Metallopeptidase 1 (MMP1) Biomarker Activity (AID 2283064); settings: primary human foreskin fibroblasts; actives raise or lower the signal
In short: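 hDFCGF primary fibroblasts (human foreskin); chemical added; 24 h; MMP1 by ELISA; bidirectional fit vs DMSO.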

[6] = read-out: Vascular cell adhesion molecule 1 (VCAM1), VCAM1 (gene 7412); assay: BSK_hDFCGF_VCAM1: BioMAP Diversity Plus: hDFCGF Assay for Vascular cell adhesion molecule 1 (VCAM1) Biomarker Activity (AID 2283065); settings: primary human foreskin fibroblasts; actives raise or lower the signal;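 on AC50: VCAM-1 protein level quantified by ELISA after 24 h chemical exposure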
In short: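 Cells are dosed, cultured for 24 h, then VCAM-1 is quantified by ELISA; signal increases and decreases are both fitted relative to DMSO.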

[7] = read-out: Plasminogen activator inhibitor-1 (PAI1), SERPINE1 (gene 5054); assay: BSK_hDFCGF_PAI1: BioMAP Diversity Plus: hDFCGF Assay for Plasminogen activator inhibitor-1 (PAI1) Biomarker Activity (AID 2283066); settings: primary human foreskin fibroblasts; actives raise or lower the signal
In short: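 Primary dermal fibroblasts (human foreskin), hDFCGF system; compound 24 h; PAI-1 by ELISA; bidirectional fit vs DMSO control.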

[8] = read-out: Intercellular Adhesion Molecule 1 (ICAM1), ICAM1 (gene 3383); assay: BSK_KF3CT_ICAM1: BioMAP Diversity Plus: KF3CT Assay for Intercellular Adhesion Molecule 1 (ICAM1) Biomarker Activity (AID 2283067); settings: primary human keratinocytes with fibroblasts; actives raise or lower the signal
In short: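 Dose the keratinocyte/fibroblast co-culture, wait 24 h, measure ICAM-1 by ELISA, then fit increases or decreases against DMSO. Cytotoxicity is checked in parallel cultures by SRB total-protein staining.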

[9] = read-out: Interferon-gamma inducible Protein 10 (IP10), CXCL10 (gene 3627); assay: BSK_KF3CT_IP10: BioMAP Diversity Plus: KF3CT Assay for Interferon-gamma inducible Protein 10 (IP10) Biomarker Activity (AID 2283068); settings: primary human keratinocytes with fibroblasts; actives raise or lower the signal
In short: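 Human keratinocyte plus foreskin fibroblast primary co-culture exposed to test chemical for 24 h; IP-10 measured by ELISA. Concentration-response fitted bidirectionally against DMSO control as baseline.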

[10] = BSK_KF3CT_SRB: Viability Assessment in the BioMAP Diversity Plus: KF3CT Assay (AID 2283069); settings: primary human keratinocytes with fibroblasts;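 further: total protein by sulforhodamine B staining as a cytotoxicity measure; read 24 h after compound addition; fitted for both signal gain and loss against DMSO baseline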
In short: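 Keratinocytes co-cultured with foreskin fibroblasts (human primary); chemical added, 24 h; fix 10% TCA, stain 0.1% SRB, A560. Bidirectional fit vs DMSO.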

Measured: AC50

CCOC(=O)/C=C\C(=O)OCC
inactive: all assays above

CC(Cl)COP(=O)(OCC(C)Cl)OCC(C)Cl (stereo not given)
not listed: [10]
inactive: all other assays above

CC/C=C\CCOC(=O)c1ccccc1O
active: [1] 13.1 µM | [2] 13.7 µM | [3] 12.4 µM | [4] 20 µM | [5] 13.3 µM | [6] 14.9 µM | [7] 11.6 µM | [8] 20 µM | [9] 31 µM

C=CC(=O)NC(C)(C)C
inactive: all assays above

CC(C)CCCCCOC(=O)CS
active: [7] 9.15 µM
not listed: [10]
inactive: all other assays above

CC1=CC=C(C(C)C)CC1
inactive: all assays above

Oc1c(Cl)cc(Cl)c(Cl)c1Cl
active: [2] 28.7 µM | [3] 32.1 µM | [6] 23.3 µM | [7] 24.6 µM | [8] 20 µM | [9] 20 µM
inactive: [4] | [5]

c1ccc(Nc2cccc3ccccc23)cc1
active: [1] 20 µM and 14.5 µM | [2] 32.7 µM and 33.1 µM | [3] 29.6 µM and 28.8 µM | [4] 27.5 µM and 23.4 µM | [5] 30.7 µM and 30 µM | [6] 21.2 µM and 20 µM | [7] 13.1 µM and 12.3 µM | [8] 30.7 µM and 37.7 µM | [9] 34.2 µM and 35.7 µM

CCCCCCCCCCCC(C)=O
not listed: [1] | [10]
inactive: all other assays above

CCCCCCC=O
not listed: [1] | [10]
inactive: all other assays above

CC(CCC(=O)O)(c1ccc(O)cc1)c1ccc(O)cc1
not listed: [10]
inactive: all other assays above

COc1ccc(C(=O)c2ccccc2)c(O)c1
inactive: all assays above

C=CC(=O)OCCCCCCOC(=O)C=C
active: [1] 5.72 µM | [2] 5.41 µM | [3] 9.84 µM | [4] 3.3 µM | [5] 12.8 µM | [6] 0.881 µM | [7] 11.5 µM | [8] 20 µM | [9] 26.6 µM | [10] 20 µM

CCC1(C)C(=O)N(Cl)C(=O)N1Cl (stereo not given)
not listed: [10]
inactive: all other assays above

CCCCCCOC(=O)CCCCC(=O)OCCCCCC
not listed: [1] | [10]
inactive: all other assays above

CC(C)c1cccc(C(C)C)c1N
inactive: all assays above

c1ccc2c(c1)[nH]c1ccccc12
not listed: [1] | [10]
inactive: all other assays above

CCOC(=O)C1=NOC(c2ccccc2)(c2ccccc2)C1
inactive: all assays above

O=C1CCCCCCCCCCCN1
not listed: [1] | [10]
inactive: all other assays above

CCCCCC1=CCCC1=O
active: [5] 0.016 µM
not listed: [10]
inactive: all other assays above

COc1ccc(C(=O)/C(Br)=C\C(=O)O)cc1
active: [2] 29.4 µM | [3] 28.6 µM and 20 µM | [4] 28 µM and 31.3 µM | [5] 33.5 µM and 30.7 µM | [6] 14.7 µM and 7.59 µM | [7] 28.9 µM | [8] 20 µM | [9] 30.6 µM and 30.2 µM
inactive: [7]

CCCCCCCO
not listed: [10]
inactive: all other assays above

CCCCCCCCCCCC(=O)N(C)CC(=O)O
not listed: [1] | [10]
inactive: all other assays above

Nc1nc(N)nc(-c2ccccc2)n1
inactive: all assays above

C[N+](C)(C)CCCNS(=O)(=O)C(F)(F)C(F)(F)C(F)(F)C(F)(F)C(F)(F)C(F)(F)C(F)(F)C(F)(F)F
active: [2] 55.3 µM and 47.5 µM | [6] 38.9 µM and 50.2 µM | [7] 47.8 µM and 53.5 µM | [8] 47.6 µM | [9] 42.7 µM and 46.7 µM
inactive: [3] | [4] | [5] | [8]

Nc1cccc(N)n1
inactive: all assays above

O=C(Cl)c1c(Cl)c(Cl)c(C(=O)Cl)c(Cl)c1Cl
active: [7] 0.016 µM
not listed: [10]
inactive: all other assays above

C1CNCCN1
not listed: [10]
inactive: all other assays above

Cc1ccc([N+](=O)[O-])cc1N
not listed: [1] | [10]
inactive: all other assays above

O=C(Oc1ccccc1)c1ccccc1C(=O)Oc1ccccc1
active: [7] 20 µM
not listed: [1] | [10]
inactive: all other assays above

CCOC(=O)C1=NN(c2ccc(Cl)cc2Cl)C(C)(C(=O)OCC)C1 (stereo not given)
not listed: [1]
inactive: all other assays above

C=CCCCCCCCCC=O
not listed: [1] | [10]
inactive: all other assays above

Fc1ccc(Br)cc1
not listed: [1] | [10]
inactive: all other assays above

CCCCCCCCC(CO)CCCCCC (stereo not given)
active: [2] 2 µM | [7] 3.75 µM
not listed: [1] | [10]
inactive: all other assays above

Nc1ccc(C(=O)O)cc1
not listed: [1] | [10]
inactive: all other assays above

O=C(O)C(F)(F)C(F)(F)C(F)(F)C(F)(F)C(=O)O
not listed: [1] | [10]
inactive: all other assays above

C=CC(=O)OCCCCCCCC(C)C
inactive: [3] | [5] | [8] | [9]
active: [2] 25.6 µM | [4] 20 µM | [6] 12.3 µM | [7] 5.93 µM

CC/C=C\C/C=C\C/C=C\CCCCCCCC(=O)OC
active: [2] 6.53 µM | [3] 10.7 µM | [4] 11.1 µM | [5] 12.3 µM | [6] 8.22 µM | [7] 6.64 µM | [8] 12.3 µM | [9] 20 µM | [10] 20 µM

CCCC(C)C(=O)OCC (stereo not given)
not listed: [1] | [10]
inactive: all other assays above

Oc1ccc(/C=C/c2cc(O)cc(O)c2)cc1
active: [7] 0.474 µM
not listed: [1]
inactive: all other assays above

CCNc1nc(NC(C)(C)C)nc(OC)n1
not listed: [1] | [10]
inactive: all other assays above

Cc1c(O)cccc1O
not listed: [1] | [10]
inactive: all other assays above

CC(C)C(=O)OCCc1ccccc1
not listed: [1] | [10]
inactive: all other assays above

CC1(C)CC(O)CC(C)(C)N1[O]
not listed: [1] | [10]
inactive: all other assays above
